By AC50 is commonly meant the concentration at which the activity in the assay is half-maximal.

Active and inactive are the calls of the source. Rule for the calls: active = hit-call score of the fitted dose curve at least 0.9, where 1 is the maximum; inactive = score below 0.9.

The text below walks through data of PubChem BioAssay (EPA / NIEHS).

Hypoxia-inducible factor 1-alpha (Homo sapiens), sequence (Q16665 whole entry, looked up): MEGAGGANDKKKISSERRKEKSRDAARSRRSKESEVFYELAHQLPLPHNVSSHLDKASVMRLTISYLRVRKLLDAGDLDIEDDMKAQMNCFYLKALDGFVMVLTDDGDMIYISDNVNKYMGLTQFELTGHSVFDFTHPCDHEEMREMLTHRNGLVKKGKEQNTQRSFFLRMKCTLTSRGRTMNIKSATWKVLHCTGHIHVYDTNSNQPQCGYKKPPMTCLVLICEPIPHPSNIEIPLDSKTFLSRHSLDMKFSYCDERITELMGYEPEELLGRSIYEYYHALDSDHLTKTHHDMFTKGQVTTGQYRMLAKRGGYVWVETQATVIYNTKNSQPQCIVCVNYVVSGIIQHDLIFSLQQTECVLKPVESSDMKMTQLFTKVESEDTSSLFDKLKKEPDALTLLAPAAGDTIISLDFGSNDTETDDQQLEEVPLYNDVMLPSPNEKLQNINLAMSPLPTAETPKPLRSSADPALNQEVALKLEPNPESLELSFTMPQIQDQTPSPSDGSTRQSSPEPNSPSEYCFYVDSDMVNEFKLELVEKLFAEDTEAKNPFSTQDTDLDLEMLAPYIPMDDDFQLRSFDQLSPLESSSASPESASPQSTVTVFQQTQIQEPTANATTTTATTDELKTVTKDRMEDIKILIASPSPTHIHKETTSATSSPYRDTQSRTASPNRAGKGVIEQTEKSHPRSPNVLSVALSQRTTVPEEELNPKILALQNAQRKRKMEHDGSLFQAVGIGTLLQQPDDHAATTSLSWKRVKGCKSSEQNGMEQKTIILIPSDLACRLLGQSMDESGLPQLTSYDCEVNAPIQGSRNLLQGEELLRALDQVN

The assay concerns the target Hypoxia-inducible factor 1-alpha (Homo sapiens) (UniProt Q16665). Nature of the assay: ATG_HIF1a_CIS: Attagene CIS-FACTORIAL HepG2 Assay for human Hypoxia Inducible Factor 1 (HIF1A) (AID 2282951). The settings on record: HepG2 Attagene cis-factorial HIF1a reporter transcription; actives raise or lower the signal. In outline: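 Fluorescence intensity of capillary-separated, 6-FAM-labelled reporter amplicons gives mRNA induction in HepG2 cells carrying transfected cis-promoter reporter units; cells exposed 24 h, responses fitted up or down from DMSO.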
`CC1=CC(=O)c2ccccc2C1=O`: the call was inactive. Consider `CC(C)(C)C1CCCCC1O` (stereo not drawn), for which the outcome was inactive.

For the molecule `CC(C)CCOCCC(C)C`, the result was inactive.

Regarding `CCCCCCCCCCCCCC[n+]1ccccc1`, the call was inactive. On the same count and under the same terms, with `CCCCCCCC(OC)OC` the entry was “inactive”; with `O=CC(F)(F)C(F)(F)C(F)(F)C(F)F`, “inactive”. Regarding `CCCCCCCCCCCCCCC`, the call was inactive. For `O=C1OC(=O)C(F)(F)C1(F)F`, the molecule was classed as inactive. Turning to `COCN(COC)c1nc(N(COC)COC)nc(N(COC)COC)n1`, the call was inactive.

On to `CC(=O)Nc1ccc(S(N)(=O)=O)cc1`, for which the call was inactive. For the molecule `CCCCCCCCCCCC(=O)NCCCN(C)C`, the half-maximal activity concentration (AC50) was 18.1 µM (active).

As for `C=CC(C)(CCC=C(C)C)OC(C)=O` (stereo not drawn), the molecule was called inactive. Turning to `O=C(OC(=O)C(F)(F)C(F)(F)F)C(F)(F)C(F)(F)F`, the call was inactive.

As for `C[N+](C)(CCCNS(=O)(=O)CCC(F)(F)C(F)(F)C(F)(F)C(F)(F)C(F)(F)C(F)(F)F)CC(=O)[O-]`, the result was inactive. For the molecule `CCOC(=O)CN[C@@H](C(=O)N1CC[C@H]1C(=O)NCc1ccc(/C(N)=N/O)cc1)C1CCCCC1`, the molecule was called inactive.

Turning to `CC(O)COc1ccccc1` (stereo not drawn), the outcome was inactive. For `CCC(C)c1ccccc1O` (stereo not drawn), the molecule was classed as inactive. On to `C/C=C/C(=O)C1=C(C)CCCC1(C)C`, for which the molecule was classed as inactive. Regarding `O=C(NCc1ncc(C(F)(F)F)cc1Cl)c1c(Cl)cccc1Cl`, the result was inactive. On the same count and under the same terms, the value for `CCCCCC(C)OC(=O)COc1ccc(Cl)c2cccnc12` (stereo not drawn) was “inactive”; that for `O=S(=O)(O)C(F)(F)C(F)(F)C(F)(F)C(F)(F)C(F)(F)C(F)(F)C(F)(F)C(F)(F)C(F)(F)C(F)(F)F` was “inactive”. Turning to `c1cc2cccc3c4cccc5cccc(c(c1)c23)c54`, the outcome was inactive. `CCCCC(CC)C(=O)OCCOCCOCCOCCOC(=O)C(CC)CCCC` (stereo not drawn): the outcome was inactive.
